# According to PubChem BioAssay (NCI):
# This is part of a sample that, as a whole, favours compounds with a hit. Of some 79,000 tested, about 15% had one in any assay. Unmarked numbers belong to inactive results. Active and inactive are the calls of the source. Rule as the data show it: active = growth inhibition above about 70%; inactive = the rest.
# Assays:
# [1] = NCI Yeast Anticancer Drug Screen. Data for the rad50 strain (AID 155);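 also: 0% = growth of vehicle-only cultures of the same strain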; conditions: S. cerevisiae rad50 strain growth inhibition, stronger effect = higher value
# Procedure, shortened: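 DNA repair mutant yeast, compound exposure, growth read-out; inhibition is taken relative to vehicle.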
# [2] = NCI Yeast Anticancer Drug Screen. Data for the mec2-1 strain (AID 157); conditions: S. cerevisiae mec2-1 strain, stronger effect = higher value
# Procedure, shortened: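 mec2-1 yeast strain, carrying an alteration in DNA damage repair or cell cycle control, was exposed to compounds; growth inhibition was measured relative to vehicle-treated controls.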
# [3] = NCI Yeast Anticancer Drug Screen. Data for the sgs1 mgt1 strain (AID 161);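 also: 0% = growth of cultures given vehicle only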; conditions: S. cerevisiae sgs1 mgt1 strain, stronger effect = higher value
# Procedure, shortened: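 This yeast growth screen uses a strain with defined DNA-repair lesions; compound-treated growth is compared with vehicle-treated growth.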
# [4] = NCI Yeast Anticancer Drug Screen. Data for the cln2 rad14 strain (AID 165);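 also: 0% = growth equal to vehicle treated cultures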; conditions: S. cerevisiae cln2 rad14 strain, stronger effect = higher value
# Procedure, shortened: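 Yeast carrying cln2 and rad14 alterations (cell cycle control and DNA damage repair) were exposed to compounds. Growth inhibition was measured against vehicle-treated controls.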
# [5] = NCI Yeast Anticancer Drug Screen. Data for the bub3 strain (AID 167); conditions: S. cerevisiae bub3 mutant strain, stronger effect = higher value
# Procedure, shortened: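 In this screen, a yeast mutant lacking normal mitotic checkpoint function is challenged with compound. Relative growth versus vehicle gives the inhibition value.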
# [6] = NCI Yeast Anticancer Drug Screen. Data for the mlh1 rad18 strain (AID 175); conditions: S. cerevisiae mlh1 rad18 strain growth inhibition, stronger effect = higher value
# Procedure, shortened: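 Growth inhibition of the yeast strain was measured after compound exposure and expressed relative to vehicle-treated controls. The strain carries defined defects in DNA damage repair.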
# [7] = at 5.0 µM (retest, dose inferred, filed as 0.5)
# [8] = at 50.0 µM (retest, dose inferred, filed as 5.0)
SMILES,"growth inhibition [1, 7]","growth inhibition [1, 8]",growth inhibition ([1]; at 50.0 µM),"growth inhibition [2, 7]","growth inhibition [2, 8]",growth inhibition ([2]; at 50.0 µM),"growth inhibition [3, 7]","growth inhibition [3, 8]",growth inhibition ([3]; at 50.0 µM),"growth inhibition [4, 7]","growth inhibition [4, 8]",growth inhibition ([4]; at 50.0 µM),"growth inhibition [5, 7]","growth inhibition [5, 8]",growth inhibition ([5]; at 50.0 µM),"growth inhibition [6, 7]","growth inhibition [6, 8]",growth inhibition ([6]; at 50.0 µM)
CS[C@H]1CC[C@H]2[C@@H]3CCc4cc(O)ccc4[C@H]3CC[C@]12C,0%,73% (active),71.6% (active),2%,66%,61.8%,0%,71% (active),63.4%,7%,85% (active),87.6% (active),12%,81% (active),82.8% (active),-8%,75% (active),85.8% (active)
CN(C)CCN(C)CCC(=O)/C=C/c1ccccc1,95% (active),99% (active),87.9% (active),100% (active),99% (active),84.3% (active),98% (active),99% (active),99.5% (active),86% (active),99% (active),96% (active),99% (active),99% (active),98.2% (active),99% (active),99% (active),99.5% (active)
COC(=O)C1(C)CC2C(C)(CCC3(C)C4=CC=C5C(=CC(=O)C(O)=C5C)C4(C)CCC23C)CC1O (stereo not given),44%,98% (active),85.8% (active),44%,98% (active),87.9% (active),48%,98% (active),90.3% (active),51%,97% (active),88% (active),75% (active),98% (active),87.3% (active),50%,96% (active),85.8% (active)
CCCCCN(CCCCC)CC(O)c1cccc2cc(Cl)ccc12 (stereo not given),-1%,98% (active),99.5% (active),-1%,98% (active),99.7% (active),4%,99% (active),99.6% (active),-4%,99% (active),99.5% (active),2%,99% (active),99.5% (active),0%,99% (active),99.6% (active)
Cn1c(=O)c2c(nc(CCCCCCCc3nc4c(c(=O)n(C)c(=O)n4C)n3C)n2C)n(C)c1=O,4%,5%,48.9%,1%,18%,23.3%,2%,10%,42%,2%,10%,60.2%,7%,4%,16.7%,-2%,9%,35.8%
O=[N+]([O-])c1cccc(Cl)c1C(Nc1nncs1)Nc1nncs1,7%,60%,55.5%,7%,41%,27.7%,10%,67%,73.9% (active),-1%,20%,26.6%,-2%,22%,33.8%,3%,82% (active),68.3%
O=C1Oc2ccccc2C(=O)/C1=C/N1C(=O)/C(=C/c2ccc3c(c2)OCO3)SC1=S,7%,76% (active),60.9%,-7%,78% (active),47.8%,4%,66%,80.2% (active),-13%,82% (active),70.5% (active),31%,30%,66.3%,-4%,77% (active),44.3%
c1csc(-c2nccc3c2[nH]c2ccccc23)c1,-18%,92% (active),88% (active),-17%,94% (active),92.8% (active),-29%,95% (active),90.2% (active),-13%,83% (active),91% (active),-42%,97% (active),91.3% (active),-19%,94% (active),86.7% (active)
Cc1ccc(S(=O)(=O)NC2(C=O)CCC(C(C)(C)C)CC2)cc1 (stereo not given),15%,86% (active),77.7% (active),20%,88% (active),68.4%,25%,84% (active),82% (active),20%,92% (active),77.5% (active),19%,88% (active),84.7% (active),37%,95% (active),81% (active)
Clc1cc2c(c3ncccc13)OCN(Cc1ccccc1)C2,16%,76% (active),99.2% (active),1%,33%,99.5% (active),14%,98% (active),99.5% (active),9%,98% (active),99.2% (active),-3%,99% (active),99.4% (active),23%,99% (active),99.3% (active)
